Measured values published in the supplement of paper PMC11732987, “Enantioselective OTUD7B fragment discovery through chemoproteomics screening and high-throughput optimisation” (Communications Chemistry, 2025).

Experiments:
Assay in all cases: log2 ratio of Biotin-Ahx-Ub-VS probe labelling (fragment/DMSO); higher = less target engagement (more negative = stronger competition), active = hit call of the paper (q ≤ 0.05, log2 ratio ≤ -1)
Settings in all cases: compound concentration: 200 uM; treatment time: 3 h
[1] = target: T1, ALG13 (UniProt Q9NP73)
T1 sequence (whole entry): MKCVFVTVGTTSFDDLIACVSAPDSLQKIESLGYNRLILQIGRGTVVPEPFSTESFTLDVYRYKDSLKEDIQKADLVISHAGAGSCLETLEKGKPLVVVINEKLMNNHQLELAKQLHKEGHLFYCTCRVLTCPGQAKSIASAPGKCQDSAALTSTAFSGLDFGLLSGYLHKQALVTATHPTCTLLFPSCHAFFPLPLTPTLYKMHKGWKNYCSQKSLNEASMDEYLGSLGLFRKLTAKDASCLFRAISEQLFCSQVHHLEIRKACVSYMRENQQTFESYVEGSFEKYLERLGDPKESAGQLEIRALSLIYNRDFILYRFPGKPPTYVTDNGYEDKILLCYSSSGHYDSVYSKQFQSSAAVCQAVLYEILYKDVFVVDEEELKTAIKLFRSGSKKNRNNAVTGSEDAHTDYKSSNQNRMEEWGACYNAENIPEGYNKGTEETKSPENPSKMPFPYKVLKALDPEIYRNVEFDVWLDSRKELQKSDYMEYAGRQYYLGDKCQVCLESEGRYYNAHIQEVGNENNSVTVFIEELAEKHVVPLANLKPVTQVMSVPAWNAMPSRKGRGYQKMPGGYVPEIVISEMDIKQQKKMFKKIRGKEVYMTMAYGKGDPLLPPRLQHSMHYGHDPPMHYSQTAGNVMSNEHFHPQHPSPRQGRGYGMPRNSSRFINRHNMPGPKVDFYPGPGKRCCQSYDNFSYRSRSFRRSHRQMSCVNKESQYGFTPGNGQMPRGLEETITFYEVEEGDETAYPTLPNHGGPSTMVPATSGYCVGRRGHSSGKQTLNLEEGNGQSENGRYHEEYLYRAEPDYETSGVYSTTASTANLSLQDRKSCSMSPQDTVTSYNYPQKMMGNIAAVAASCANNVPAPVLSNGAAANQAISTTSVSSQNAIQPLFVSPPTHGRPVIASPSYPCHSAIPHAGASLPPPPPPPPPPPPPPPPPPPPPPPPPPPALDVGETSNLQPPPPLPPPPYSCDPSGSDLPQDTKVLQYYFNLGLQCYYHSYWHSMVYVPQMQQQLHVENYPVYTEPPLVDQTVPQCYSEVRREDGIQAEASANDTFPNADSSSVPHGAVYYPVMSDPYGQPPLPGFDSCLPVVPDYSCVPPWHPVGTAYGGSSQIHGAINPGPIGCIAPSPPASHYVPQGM
Procedure, shortened: (§1)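 Each value is an average log2 ratio of fragment to vehicle, tested by unpaired t-test. The underlying Spectronaut label-free quantities were global-median-normalised, and only proteins with ≥2 unique peptides were included. Triplicate HEK293T lysate samples (495 µg) were exposed to fragment at 200 µM or vehicle for 3 h, then to Biotin-Ahx-Ub-VS at 0.5 µM final for 1 h, before NeutrAvidin enrichment of labelled DUBs, LysC and trypsin digestion, and diaPASEF LC-MS/MS.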

[2] = target: ATXN3 (UniProt P54252)
Chain of ATXN3 (P54252 whole entry): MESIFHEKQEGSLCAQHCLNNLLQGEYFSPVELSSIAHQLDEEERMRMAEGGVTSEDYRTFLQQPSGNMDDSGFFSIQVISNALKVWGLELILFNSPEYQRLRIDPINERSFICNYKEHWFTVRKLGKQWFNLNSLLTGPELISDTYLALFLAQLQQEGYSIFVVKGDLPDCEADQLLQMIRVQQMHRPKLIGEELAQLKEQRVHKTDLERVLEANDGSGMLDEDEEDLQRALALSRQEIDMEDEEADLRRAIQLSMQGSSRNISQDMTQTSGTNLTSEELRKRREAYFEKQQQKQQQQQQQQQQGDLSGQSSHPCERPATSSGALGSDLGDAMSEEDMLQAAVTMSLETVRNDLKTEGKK
Procedure, shortened: as §1

[3] = target: T2, BAP1 (UniProt Q92560)
T2 sequence (whole entry): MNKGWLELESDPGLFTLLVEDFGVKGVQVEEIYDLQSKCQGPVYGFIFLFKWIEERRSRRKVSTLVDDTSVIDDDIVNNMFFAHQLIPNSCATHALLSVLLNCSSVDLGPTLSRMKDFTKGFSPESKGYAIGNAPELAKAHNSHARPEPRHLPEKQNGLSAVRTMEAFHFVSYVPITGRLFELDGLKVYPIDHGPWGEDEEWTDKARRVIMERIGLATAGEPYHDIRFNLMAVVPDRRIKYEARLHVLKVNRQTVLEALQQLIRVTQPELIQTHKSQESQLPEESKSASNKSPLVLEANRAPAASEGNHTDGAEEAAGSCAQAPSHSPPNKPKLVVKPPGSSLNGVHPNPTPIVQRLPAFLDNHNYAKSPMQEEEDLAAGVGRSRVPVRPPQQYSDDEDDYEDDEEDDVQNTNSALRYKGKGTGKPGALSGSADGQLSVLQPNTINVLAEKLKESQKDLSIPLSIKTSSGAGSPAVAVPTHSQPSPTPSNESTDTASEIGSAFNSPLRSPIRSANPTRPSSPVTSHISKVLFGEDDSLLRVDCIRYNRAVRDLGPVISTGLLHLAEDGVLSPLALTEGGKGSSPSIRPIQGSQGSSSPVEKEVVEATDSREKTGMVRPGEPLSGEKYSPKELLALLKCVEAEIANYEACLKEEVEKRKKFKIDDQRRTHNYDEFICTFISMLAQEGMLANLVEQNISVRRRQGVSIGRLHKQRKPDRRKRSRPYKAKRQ
Procedure, shortened: as §1

[4] = target: EIF3F (UniProt O00303)
Chain of EIF3F (O00303 whole entry): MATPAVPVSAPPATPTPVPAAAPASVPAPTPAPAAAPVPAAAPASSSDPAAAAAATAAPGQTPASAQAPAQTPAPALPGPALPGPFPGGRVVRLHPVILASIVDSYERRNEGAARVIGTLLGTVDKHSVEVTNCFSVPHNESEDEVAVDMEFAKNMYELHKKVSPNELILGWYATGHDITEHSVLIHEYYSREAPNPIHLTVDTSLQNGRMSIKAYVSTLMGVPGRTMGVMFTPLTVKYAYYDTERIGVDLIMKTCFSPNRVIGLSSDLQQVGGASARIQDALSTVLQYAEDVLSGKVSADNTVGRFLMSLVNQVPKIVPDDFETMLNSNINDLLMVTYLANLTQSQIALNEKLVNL
Procedure, shortened: as §1

[5] = target: EIF3H (UniProt O15372)
Chain of EIF3H (O15372 whole entry): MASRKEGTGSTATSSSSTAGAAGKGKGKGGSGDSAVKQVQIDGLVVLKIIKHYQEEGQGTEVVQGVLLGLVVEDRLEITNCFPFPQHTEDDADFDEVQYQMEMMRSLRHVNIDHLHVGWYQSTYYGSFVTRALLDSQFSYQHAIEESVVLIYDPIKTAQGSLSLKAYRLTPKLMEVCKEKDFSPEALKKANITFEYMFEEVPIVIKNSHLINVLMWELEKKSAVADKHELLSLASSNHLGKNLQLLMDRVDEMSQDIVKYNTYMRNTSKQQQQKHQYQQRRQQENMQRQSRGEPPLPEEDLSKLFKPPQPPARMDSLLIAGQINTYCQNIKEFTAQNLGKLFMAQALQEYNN
Procedure, shortened: as §1

[6] = target: T3, FAM105A (UniProt Q9NUU6)
T3 sequence (whole entry): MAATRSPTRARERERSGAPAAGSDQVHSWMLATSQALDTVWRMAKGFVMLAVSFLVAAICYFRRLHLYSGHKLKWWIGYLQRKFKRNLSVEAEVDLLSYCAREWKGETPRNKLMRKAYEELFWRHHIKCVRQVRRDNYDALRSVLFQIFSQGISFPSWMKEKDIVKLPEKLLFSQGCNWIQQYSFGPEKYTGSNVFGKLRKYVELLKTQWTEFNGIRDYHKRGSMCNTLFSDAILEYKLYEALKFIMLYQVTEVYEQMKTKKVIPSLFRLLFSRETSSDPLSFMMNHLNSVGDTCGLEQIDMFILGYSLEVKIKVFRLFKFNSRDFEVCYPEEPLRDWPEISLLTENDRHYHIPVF
Procedure, shortened: as §1

[7] = target: OTUB1 (UniProt Q96FW1)
Chain of OTUB1 (Q96FW1 whole entry): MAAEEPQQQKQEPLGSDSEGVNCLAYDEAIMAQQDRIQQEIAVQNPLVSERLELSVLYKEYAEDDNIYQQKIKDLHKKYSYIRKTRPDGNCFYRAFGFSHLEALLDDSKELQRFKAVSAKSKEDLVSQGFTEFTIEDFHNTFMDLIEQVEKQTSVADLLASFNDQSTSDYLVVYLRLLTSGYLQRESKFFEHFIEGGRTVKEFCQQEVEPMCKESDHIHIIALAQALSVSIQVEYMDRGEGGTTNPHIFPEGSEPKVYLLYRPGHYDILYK
Procedure, shortened: as §1

[8] = target: T4, OTUD4 (UniProt Q01804)
T4 sequence (whole entry): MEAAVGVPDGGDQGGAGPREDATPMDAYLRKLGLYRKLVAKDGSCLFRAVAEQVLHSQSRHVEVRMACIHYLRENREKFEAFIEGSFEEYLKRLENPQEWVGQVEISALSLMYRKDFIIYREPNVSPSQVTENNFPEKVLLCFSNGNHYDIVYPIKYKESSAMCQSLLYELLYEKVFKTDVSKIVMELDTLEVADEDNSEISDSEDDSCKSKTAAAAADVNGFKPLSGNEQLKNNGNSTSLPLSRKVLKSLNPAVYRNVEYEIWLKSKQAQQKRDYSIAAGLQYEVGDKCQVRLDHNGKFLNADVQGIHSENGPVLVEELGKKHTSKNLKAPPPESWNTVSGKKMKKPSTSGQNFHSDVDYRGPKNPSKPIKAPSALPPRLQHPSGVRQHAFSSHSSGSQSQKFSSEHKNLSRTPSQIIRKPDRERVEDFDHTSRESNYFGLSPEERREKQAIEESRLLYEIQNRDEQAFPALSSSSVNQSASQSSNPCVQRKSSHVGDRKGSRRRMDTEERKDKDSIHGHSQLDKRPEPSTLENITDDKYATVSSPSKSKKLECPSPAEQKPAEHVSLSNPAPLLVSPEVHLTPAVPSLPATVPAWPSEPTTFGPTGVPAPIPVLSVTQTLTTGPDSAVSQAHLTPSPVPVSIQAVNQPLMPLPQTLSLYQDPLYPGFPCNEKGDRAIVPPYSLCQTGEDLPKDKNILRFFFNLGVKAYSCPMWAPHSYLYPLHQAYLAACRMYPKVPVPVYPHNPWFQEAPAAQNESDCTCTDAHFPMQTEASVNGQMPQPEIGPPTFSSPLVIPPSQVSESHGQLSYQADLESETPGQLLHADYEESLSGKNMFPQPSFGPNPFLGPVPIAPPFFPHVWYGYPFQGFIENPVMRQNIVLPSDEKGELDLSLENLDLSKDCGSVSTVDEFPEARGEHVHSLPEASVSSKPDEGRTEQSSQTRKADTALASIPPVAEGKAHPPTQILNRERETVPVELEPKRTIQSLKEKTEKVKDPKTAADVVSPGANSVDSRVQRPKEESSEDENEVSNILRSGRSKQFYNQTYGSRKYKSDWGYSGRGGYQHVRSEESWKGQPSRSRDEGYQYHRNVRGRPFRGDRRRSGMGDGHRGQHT
Procedure, shortened: as §1

[9] = target: T5, OTUD5 (UniProt Q96G74)
T5 sequence (whole entry): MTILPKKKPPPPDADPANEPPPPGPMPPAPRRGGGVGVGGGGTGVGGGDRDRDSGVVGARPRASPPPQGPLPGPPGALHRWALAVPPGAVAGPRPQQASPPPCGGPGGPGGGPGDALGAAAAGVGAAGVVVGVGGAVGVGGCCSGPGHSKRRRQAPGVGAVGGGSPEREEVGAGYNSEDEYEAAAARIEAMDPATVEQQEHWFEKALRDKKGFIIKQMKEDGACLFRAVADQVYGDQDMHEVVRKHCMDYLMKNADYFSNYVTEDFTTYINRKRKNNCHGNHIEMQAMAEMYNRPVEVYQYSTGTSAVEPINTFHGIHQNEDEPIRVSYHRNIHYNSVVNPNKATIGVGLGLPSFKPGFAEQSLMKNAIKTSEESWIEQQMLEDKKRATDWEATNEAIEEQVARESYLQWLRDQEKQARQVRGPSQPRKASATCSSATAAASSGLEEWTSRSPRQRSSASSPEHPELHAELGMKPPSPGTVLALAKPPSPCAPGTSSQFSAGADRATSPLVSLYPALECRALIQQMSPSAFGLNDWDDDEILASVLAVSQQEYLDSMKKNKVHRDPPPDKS
Procedure, shortened: as §1

Measured: log2 ratio of Biotin-Ahx-Ub-VS probe labelling

COc1ccc(C2CCCN2C(=O)CCl)c(OC)c1 (stereo not drawn)
inactive: [1] -0.266 | [2] -0.54 | [4] -0.23 | [5] -0.25 | [6] 0.0093 | [7] 0.0641 | [8] 0.0731 | [9] -0.185
active: [3] -3.55

Cl.O=C(CCl)NCc1cc2c(nc1O)CCCC2
inactive: [1] -0.00624 | [2] -0.358 | [4] 0.116 | [5] 0.0749 | [6] 0.13 | [7] -0.044 | [8] -0.437 | [9] -0.468
active: [3] -1.87

Cc1ccc(CNC(=O)CCl)nc1C.Cl
inactive: [1] -0.419 | [2] -0.055 | [4] -0.526 | [5] 0.278 | [6] -0.225 | [7] -0.192 | [8] -0.29 | [9] -0.221
active: [3] -1.57

O=C(CCl)N(C1CCCC1)C1CCS(=O)(=O)C1 (stereo not drawn)
inactive: [1] 0.338 | [2] -0.109 | [3] -0.0673 | [4] -0.335 | [5] 0.00604 | [6] 0.169 | [7] -0.343 | [8] 0.0168 | [9] -0.379

O=C(CCl)Nc1cc(Cl)ccc1C(=O)O
inactive: [1] -0.0259 | [2] 0.182 | [3] -0.0627 | [4] -0.053 | [5] -0.119 | [6] -0.0511 | [7] 0.108 | [8] 0.038 | [9] -0.156

Cc1nc(CN2CCN(C(=O)CCl)CC2)cs1
inactive: [1] 0.271 | [2] -0.309 | [3] -0.469 | [4] -0.26 | [5] 0.0747 | [6] 0.151 | [7] 0.0298 | [8] -0.0355 | [9] -0.265

Cc1cc(C2CCCN2C(=O)CCl)nn1C.Cl (stereo not drawn)
inactive: [1] 0.0249 | [2] -0.374 | [3] -0.0558 | [4] -0.11 | [5] -0.0784 | [6] 0.201 | [7] -0.0124 | [8] -0.0857 | [9] -0.157
